Calb FLC = C. albicans growth modulation with fluconazole. AID 1979. growth inhibition, % (no concentration beside the values). C. albicans CaCi-2 (fluconazole-resistant clinical isolate) + fluconazole, Alamar Blue growth, 48 h. 300,000 compounds, 0.57% hits;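 active = growth inhibition above about 58% in most replicates, limit read from the data, passing the limit was not always enough; inconclusive = exactly half the replicates above a set limit; inactive = most replicates below a set limit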;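 note: all wells also contain fluconazole at 8 µg/ml as a sub-toxic cotreatment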
CSC inhib = blocks cancer stem cells. cancer stem cell-like cells viability, luminescence. inhibition, % at 7.5 µM. 300,000 compounds, 1.1% hits; in the data active = inhibition above about 75%; inconclusive = no clear call, values can overlap the other calls; tested in HMLE shEcad cells
Beta cell apopt = blocks beta cell apoptosis | INS-1E cytokine-induced death, ATP luminescence, 48 h; percent of positive-control rescue, neutral wells zero | protection from apoptosis, % (concentration not given with the values) | 300,000 compounds, 0.8% hits | AID 435005;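 active = Every replicate reaches about 75%, or at least half do and their mean reaches it too, limit read from the data; inconclusive = At least half of replicates reach the limit but their mean does not; inactive = Under half of replicates reach the limit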;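 note: higher means more ATP so stronger rescue from cytokine killing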
MPTP block = permeability transition pore inhibition. isolated mouse mitochondria, Ca2+ swelling absorbance, 30 min. inhibition, % at 10 µM. 360,000 compounds, 1.4% hits. AID 602449;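 active = inhibition of 50% or more, scaled per plate between neutral and stimulator controls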
Mdm2 MdmX PPI = inhibitors of human Mdm2/MdmX interaction. SaOS-2 split-luciferase Mdm2/MdmX complementation, luminescence. O15151+Q00987. inhibition, % at 8 µM. 330,000 compounds, 3% hits;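 active = inhibition of at least 50% at 8 µM in the primary screen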
Target sequence (O15151 whole entry, looked up): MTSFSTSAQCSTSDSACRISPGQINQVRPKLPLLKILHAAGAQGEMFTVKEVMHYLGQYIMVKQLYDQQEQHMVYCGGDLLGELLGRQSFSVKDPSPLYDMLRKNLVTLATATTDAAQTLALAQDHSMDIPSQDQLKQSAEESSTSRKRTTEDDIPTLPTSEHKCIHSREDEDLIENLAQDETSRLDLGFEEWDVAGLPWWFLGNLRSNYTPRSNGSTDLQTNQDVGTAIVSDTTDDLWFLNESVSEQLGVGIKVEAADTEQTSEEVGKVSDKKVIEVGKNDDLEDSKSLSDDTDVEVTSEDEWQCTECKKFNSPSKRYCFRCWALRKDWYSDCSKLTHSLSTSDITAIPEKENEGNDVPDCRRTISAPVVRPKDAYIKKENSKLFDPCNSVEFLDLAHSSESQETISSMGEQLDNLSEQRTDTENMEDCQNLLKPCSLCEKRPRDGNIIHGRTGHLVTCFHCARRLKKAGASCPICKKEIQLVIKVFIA
Target sequence (Q00987 whole entry, looked up): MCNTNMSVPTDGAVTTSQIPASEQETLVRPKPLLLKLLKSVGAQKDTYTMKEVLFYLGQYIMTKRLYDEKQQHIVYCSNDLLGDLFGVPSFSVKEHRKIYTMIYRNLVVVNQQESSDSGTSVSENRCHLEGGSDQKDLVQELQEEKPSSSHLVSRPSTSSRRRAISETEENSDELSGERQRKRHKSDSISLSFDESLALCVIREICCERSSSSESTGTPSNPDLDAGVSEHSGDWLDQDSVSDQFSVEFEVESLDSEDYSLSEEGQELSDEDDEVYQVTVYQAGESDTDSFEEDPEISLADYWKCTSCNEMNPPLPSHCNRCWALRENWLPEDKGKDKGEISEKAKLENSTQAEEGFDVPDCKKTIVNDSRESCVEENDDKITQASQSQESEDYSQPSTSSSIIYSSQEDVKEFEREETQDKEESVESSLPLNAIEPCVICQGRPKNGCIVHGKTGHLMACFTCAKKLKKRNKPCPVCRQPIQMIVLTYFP
Rh123 counter = mitochondrial membrane potential, counter-screen; shares compounds with MPTP block; isolated mitochondria, Rhodamine 123 fluorescence; inhibition, % at 10 µM; 5,000 compounds, 78% hits; in the data active = inhibition above about 22%
MPTP abs DR = MPTP inhibition, dose response swelling confirmation; shares compounds with MPTP block; isolated mitochondria swelling, absorbance; 780 compounds, 58% hits; AID 651561; IC50, µM; in the data active = IC50 below about 20 µM
MPTP counter DR = counter-screen for mitochondrial permeability transition pore inhibitors, dose response. shares compounds with MPTP block. isolated mitochondria counterscreen, fluorescence read-out. IC50, µM. 780 compounds, 49% hits; in the data active = IC50 below about 80 µM
Hits are given with their value; - = inactive; ? = inconclusive; . = not tested or not shown. Compounds with a hit are over-represented: about 4.8% of the library has one in this group of screens.

SMILES	Calb FLC	CSC inhib	Beta cell apopt	MPTP block	Mdm2 MdmX PPI	Rh123 counter	others
O=[N+]([O-])c1ccc(Nc2ccc3ccccc3c2)nc1	-	-	-	78	-	59
CC(C)CN(C(=O)COC(=O)CN1C(=O)c2ccccc2C1=O)c1c(N)n(Cc2ccccc2)c(=O)[nH]c1=O	-	-	-	-	-	.
CN(C)S(=O)(=O)c1ccc(C(=O)Nc2nc(-c3cc4ccccc4o3)cs2)cc1	-	-	-	85	-	87
COc1ccc(C2NN=C(c3ccc(C)cc3)S2)cc1 (stereo not given)	-	-	-	-	.	.
O=C(CCN1C(=O)/C(=C/c2ccccc2F)SC1=S)NCCCn1ccnc1	-	-	.	-	-	.
O=C(Cc1cccs1)Nc1cccc(-c2nc3cc4ccccc4cc3[nH]2)c1	-	99	-	90	.	37
CN(c1cccc(NC(=O)Nc2cccc(Cl)c2)c1)S(C)(=O)=O	-	.	-	-	-	.
O=S(=O)(Nc1nc2ccccc2s1)c1cnc(Cl)c(Br)c1	-	-	-	90	-	85
CCc1c(C2(O)CCCCC2)[nH]c2cc(C(F)(F)F)ccc12	-	129.8	109.4	82.4	-	86.5
CC(=O)Nc1cc(-c2cccnc2)cn2c(-c3ccc(F)cc3)cnc12	.	.	.	-	.	.
COC(=O)/C=C1\OC(c2ccccc2)c2ccccc21 (stereo not given)	.	.	.	-	.	.
CCOC(=O)C1(Cc2ccc(Cl)cc2)CCN(C(C)Cc2ccc(O)c(OC)c2)CC1 (stereo not given)	-	-	.	95	-	95
Cc1ncc([N+](=O)[O-])n1CCOC(=O)Nc1ccc([N+](=O)[O-])cc1	-	-	-	77.2	-	71.2
Clc1ccc(C2=Nn3c(nnc3-c3cc(-c4ccccc4)n[nH]3)SC2)cc1	-	-	-	-	-	.
CC(Cl)=CCn1c(NCCc2ccccc2)nc2c1c(=O)n(C)c(=O)n2C	.	.	.	71.0	.	76.0
O=[N+]([O-])c1cc(Br)cc(/C=N/n2cnnc2)c1O	-	-	-	-	-	.
CC(C)(C)c1cc(CCC(=O)NNC(=O)c2ccco2)cc(C(C)(C)C)c1O	-	-	-	-	-	.
CC(C)(C)c1cc(CCC(=O)NNC(=S)NC(=O)c2ccccc2)cc(C(C)(C)C)c1O	-	-	?	80.3	-	-
O=C(/C=C/c1ccc(N2CCCCC2)c([N+](=O)[O-])c1)c1ccc(S(=O)(=O)N2CCCC2)cc1	-	-	-	-	.	.
COC(/C(=N/O)c1ccc(Cl)cc1)c1ccccc1 (stereo not given)	-	-	100.5	68.2	-	75.9
O=C(COC(=O)c1cc(S(=O)(=O)Nc2ccccc2Cl)ccc1O)Nc1ccc(F)c(F)c1F	.	-	-	68.4	-	84.6
Cc1noc(NS(=O)(=O)c2ccc(NC(=O)Nc3ccc(Cl)c(Cl)c3)cc2)c1C	-	-	-	84.0	-	75.2
Clc1ccc(CNCCC2=CCCCC2)cc1	-	-	-	70.5	-	-	MPTP abs DR=12.6;MPTP counter DR=-
COc1ccc(NC(=S)NCCC2=CCCCC2)cc1OC	-	-	-	-	-	.
Cc1ccc(NNC(=O)C(O)(c2cccc(C(F)(F)F)c2)c2cccc(C(F)(F)F)c2)cc1	-	99	-	72	-	69
SMILES	Calb FLC	CSC inhib	Beta cell apopt	MPTP block	Mdm2 MdmX PPI	Rh123 counter	others
Cc1nccc(-c2cccc(NC(=O)Nc3ccc(Cl)cc3)c2)n1	-	-	-	83	-	93
Cc1ccc(C(=O)NNC(=S)NC(=O)c2ccc(Cl)cc2Cl)cc1	-	-	.	87.9	-	-
COc1ccc(CCNc2ncnc3sccc23)cc1OC	-	-	110.9	95.3	-	80.1
CCc1nc2c(cnn2-c2ccc(F)cc2)c(=O)n1-c1ccc(N2CCC(C)CC2)cc1	-	-	-	76	-	-	MPTP abs DR=7.3;MPTP counter DR=21
Clc1ccc(C=Cc2ccccn2)cc1	.	.	.	-	.	.
CCOc1ccc(/C=N/Nc2cc(N3CCOCC3)ncn2)c(O)c1	.	.	.	-	.	.
O=C(Nc1ccc(Cl)cc1)C1=Cc2ccccc2OC1	-	-	-	88.9	-	107.9
CN(C)CC(O)COc1cccc(OCC(O)CN(C)C)c1 (stereo not given)	-	-	-	-	-	.
CCN(CC)C(=O)C1=C(C)N(CCCN2CCCC2=O)C(=O)C(CC(=O)NC2CCCCC2)C1 (stereo not given)	.	.	.	-	.	.
O=C(OCc1cncs1)c1ccccc1	-	-	-	-	-	.
COc1c(O)c(O)c2oc(-c3ccccc3)cc(=O)c2c1OC	-	-	.	-	-	.
CCOC(=O)C1=C(Nc2ccccc2)CC(C)(O)C(C(=O)OCC)C1c1ccc(Br)cc1 (stereo not given)	-	-	-	59	-	-	MPTP abs DR=-;MPTP counter DR=-
CC(Oc1ccc(Br)cc1Cl)C(=O)Nc1ccncc1 (stereo not given)	-	.	.	77	-	80
CCN(CC(=O)Nc1ccc(NC(C)=O)cc1)C(=O)/C=C/c1cn(-c2ccccc2)nc1-c1cccs1	-	-	-	-	-	.
COc1nc(-c2ccccc2)ncc1S(=O)(=O)c1ccccc1	-	-	-	-	-	.
CC(=O)N(C)c1ccc(NC(=O)c2cnn(C)c2)cc1	-	-	-	70	-	-
COC(=O)c1c(C(=O)OC)c(-c2cccc(F)c2)n2c1CS(=O)(=O)C2	-	-	-	-	-	.
O=C(CCCCn1ccc(=O)[nH]c1=O)Nc1ccc(C(=O)O)c(O)c1	.	.	.	-	.	.
CCN(CC)CCCNC(=O)C1CCN(c2ncnc3c2sc2cccc(F)c23)CC1	-	-	-	-	-	.
CCCCCCCC1CC(CSC(=N)N)OC1=O (stereo not given)	-	-	-	97	-	-	MPTP abs DR=6.3;MPTP counter DR=52
Cc1cc(F)ccc1S(=O)(=O)Nc1ccccc1C(=O)Nc1ccccc1N1CCOCC1	-	-	-	78	-	89
O=C(c1ccccc1)c1cc([N+](=O)[O-])ccc1N1CCOCC1	-	.	.	-	-	.
Cc1c(CC(Cl)(Cl)Cl)c2c(n1O)CC(C)(C)CC2=O	-	-	-	72	-	47
CCc1ccccc1OC[C@@H](O)CN[C@H]1CCCc2ccccc21	.	-	-	103.7	-	-	MPTP abs DR=5.45;MPTP counter DR=14.8
CC(NC(=O)Nc1ccc(Br)cc1)C(C)(C)C (stereo not given)	-	-	-	78.5	-	92.7
Clc1ccc(/C=C\c2nccc3c2[nH]c2ccccc23)cc1	-	.	.	70.4	.	83.1
O=C(CSc1ccc(-c2cccnc2)nn1)Nc1ccc(F)cc1	-	-	-	-	-	.
C/C(=N\OCc1ccccc1C#N)c1cc2ccccc2o1	-	-	-	-	-	.
Cn1c(=O)n(C)c2cc(S(=O)(=O)NCCc3ccccc3)ccc21	-	-	-	59.2	-	23.8

From PubChem
